# Sampled rows, rich in hits. Any-hit rate of the full collection: about 1.6%.
# GRK2 inh: inhibitors of human GRK2 displacing RNA aptamer. P25098. bead flow cytometry, FAM-aptamer displacement from GRK2. inhibition of aptamer binding, % at 10 µM. 330,000 compounds, 0.59% hits. AID 488847;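 active = inhibition of aptamer binding above 40%, roughly 3 SD of noise, on plates passing a quality check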;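 also: median bead fluorescence of bound FAM aptamer so fluorescent compounds give negative values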
# DSG3 Ab inh: inhibitors of pemphigus antibody binding to human desmoglein-3; P32926; 310,000 compounds, 0.48% hits; DSG3-coupled beads, scFv-anti-DSG3-GFP binding, flow cytometry; hits give low values; binding (percent of control), % at 10 µM;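 active = binding more than 3 SD below its plate's average and above zero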;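 also: hits lower antibody fragment binding to DSG3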
# GASC-1 inh: inhibitors of human GASC-1 (JMJD2C) demethylase; Q9H3R0; GST-JMJD2C(1-420) H3K9me3 demethylation, DELFIA europium; inhibition, % at 2.35 µM; 330,000 compounds, 0.069% hits;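 active = more than half of a compound's replicate wells show inhibition beyond 50%, single wells judged on their own value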;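 also: signal counts dimethyl H3K9 product captured on neutravidin plate; 0% = median of DMSO wells and 100% = 0.3 times that DMSO median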
# Target sequence (Q9H3R0 1-420 limits assumed): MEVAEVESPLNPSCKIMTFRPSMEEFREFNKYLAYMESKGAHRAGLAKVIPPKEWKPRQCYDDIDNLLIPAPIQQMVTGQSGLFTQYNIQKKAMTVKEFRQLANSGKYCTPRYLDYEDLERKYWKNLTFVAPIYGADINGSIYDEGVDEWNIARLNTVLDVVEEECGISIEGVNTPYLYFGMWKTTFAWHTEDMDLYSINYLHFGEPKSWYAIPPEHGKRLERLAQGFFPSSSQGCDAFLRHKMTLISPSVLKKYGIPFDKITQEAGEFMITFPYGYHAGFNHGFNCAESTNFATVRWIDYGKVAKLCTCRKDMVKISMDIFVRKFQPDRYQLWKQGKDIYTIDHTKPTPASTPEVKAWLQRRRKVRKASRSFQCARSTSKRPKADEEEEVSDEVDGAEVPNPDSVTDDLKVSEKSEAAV
# PREPL inh: inhibits the human prolyl oligopeptidase-like enzyme | Q4J6C6 | recombinant PREPL, fluorescence polarization activity-based probe | inhibition, % at 5.96 µM | 320,000 compounds, 0.68% hits; in the data active = inhibition above about 43%;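 also: 0% = enzyme with DMSO and 100% = wells lacking enzyme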
# VLA-4 inh: inhibition in a human VLA-4 binding assay; P13612; VLA-4 expressing cells, ligand binding flow cytometry; inhibition, % (about 7 µM as worked out from the volumes in the protocol); 330,000 compounds, 0.2% hits; AID 2557; in the data active = inhibition above about 50%
# GRK2 inh confirm: human GRK2 inhibition confirmation, cherry pick 1; shares compounds with GRK2 inh; bead-bound GRK2, FAM-aptamer displacement, flow cytometry; aptamer displacement, % at 10 µM; 2,000 compounds, 4% hits;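 active = aptamer displacement above 40%, near three times the noise of non-fluorescent compounds, on plates passing quality checks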;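 also: negative values mostly reflect intrinsic compound fluorescence rather than true enhancement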
# FAM quench CP1: quenches fluorescent RNA aptamer, GRK2 hit artifact | shares compounds with GRK2 inh | Carboxyfluorescein RNA aptamer on beads, flow cytometry quenching; hits give low values | fluorescence response (% of DMSO), % at 10 µM | 2,000 tested, under 10 active | AID 504580;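 active = compounds that quench the bead-bound fluorescent RNA probe, cutting fluorescence to under half of the solvent control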;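 also: counterscreen run without GRK2 so only probe quenching by compound is measured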
# GRK2 CP2: confirmation of human GRK2 inhibitors binding RNA aptamer site; shares compounds with GRK2 inh; AID 504782; inhibition of aptamer binding, % at 10 µM; 360 tested, under 10 active; bead-bound GRK2, FAM-aptamer displacement, flow cytometry;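 active = inhibition of aptamer binding above 40%, about triple the noise seen with nonglowing compounds, on plates passing quality control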;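 also: negative values mostly come from compounds that fluoresce themselves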
# Aptamer quench3: counter-screen for GRK2 aptamer inhibitors: fluorescent aptamer quenchers. AID 504819. Streptavidin beads, FAM-RNA aptamer fluorescence quenching, flow cytometry. change in fluorescence (kMESF span), kMESF (concentration not given with the values). 25 tested, under 10 active. shares compounds with GRK2 inh;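 active = compounds quenching the bead-bound labeled aptamer, with fluorescence dropping by more than 37 kMESF over the dose range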
# FAM quench SP: aptamer fluorescence quenching in GRK2 counter-screen; shares compounds with GRK2 inh; carboxyfluorescein RNA aptamer beads, flow cytometry quenching; hits give low values; fluorescence response vs DMSO, % at 10 µM; 360 tested, under 10 active; AID 588494;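 active = response vs DMSO under 50%, meaning signal dropped by over half, treated as fluorescence quencher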;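 also: labelled aptamer on streptavidin beads without GRK2 as a quench counter-screen; 100% = bead fluorescence of DMSO wells and lower means quenching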
# FAM quench PS1: counter-screen for GRK2 aptamer binding inhibitors: aptamer fluorescence quenching; 35 tested, under 10 active; AID 588496; shares compounds with GRK2 inh; Bead-bound FAM RNA aptamer fluorescence quenching, flow cytometry; hits give low values; fluorescence ratio to DMSO, % at 11.1 µM;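 active = compounds that dim the fluorescent label, raw bead signal shifting by over 33 units between lowest and highest dose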
# The depositor's hits bear a star; ? = inconclusive; · = no result shown.
SMILES,GRK2 inh,DSG3 Ab inh,GASC-1 inh,PREPL inh,VLA-4 inh,GRK2 inh confirm,FAM quench CP1,others
c1ccc(C[C@H]2CN=C(Nc3ccccc3)N2CCC2CCCC2)cc1,68*,110,-3,41,33,-4,99,
CC1(C)CC(=O)C2=C(C1)NC(=O)NC2c1ccccc1 (stereo not drawn),47*,98,-8,3,-9,-2,102,
CC1CCc2nc3ccc(S(=O)(=O)N4CCC(C(=O)N5CCCCC5)CC4)cc3c(C(=O)O)c2C1 (stereo not drawn),2,97,-1,5,-2,·,·,
O=C(C1CCN(S(=O)(=O)N2CCC3(CC2)OCCO3)CC1)N1CCc2ccccc2C1,2,99,-3,3,14,·,·,
CC(C)(C)CC(=O)NC(=S)NCCc1ccccc1,80*,111,-11,9,-19,-1,96,
O=C(Cc1csc(-c2ccccc2)n1)NCC(=O)Nc1ccc(F)c(F)c1F,0,·,3,0,0,·,·,
Nc1ccn(CC(=O)NCCc2ccccn2)c(=O)n1,2,98,3,18,0,·,·,
Cc1nn(-c2ccccc2)c2nc(N)c(C(N)=O)cc12,0,96,-5,3,6,·,·,
COc1ccc(Cl)cc1Nc1nnc(-c2ccncc2)s1,55*,113,-2,2,5,-11,103,
COc1ccc(F)cc1C1=CC(=O)C[C@H](c2ccc3c(c2)OCO3)C1,41*,98,-3,11,1,19,98,
Cc1ccc2nc(N3CCN(c4ccccc4F)CC3)c(C=O)c(=O)n2c1,64*,81,2,7,1,0,100,
O=C1[C@H]2[C@@H](c3ccc(Cl)cc3)N3C(=O)N(c4cccc(Br)c4)C(=O)[C@@]3(Cc3ccc(Cl)cc3)[C@H]2C(=O)N1C1CCCCC1,0,98,4,-1,25,·,·,
Cc1nonc1OCCNC(=O)C12CC3CC(CC(C3)C1)C2,6,101,12,-3,-1,·,·,
CCc1ccc(-n2c(SCC(=O)Nc3ccc(C(=O)O)cc3)nnc2-c2ccncc2)cc1,0,·,-1,-5,-1,·,·,
COc1ccc(C2=CC(=O)CC(c3ccc(OC)cc3)C2)cc1 (stereo not drawn),0,103,-6,-8,1,·,·,
CCC(C)(C)NC(=O)c1ccc2c(c1)S(=O)(=O)c1ccccc1C2=O,54*,99,10,-4,17,-1,99,
Cc1c(CN2CCC(CO)(CC3CCCCO3)CC2)cnn1C (stereo not drawn),0,106,0,6,5,·,·,
CC(C)Cc1nnc(NC(=O)CCS(=O)(=O)c2ccc(Cl)cc2)s1,0,101,-3,4,-4,-5,96,
CCOc1ccccc1NC(=O)NCc1ccccn1,15,93,-16,4,3,·,·,
OC(COc1ccc(C2C=CCC2)cc1)CN1CCCCC1 (stereo not drawn),62*,93,1,-11,-1,-75,105,
Cc1cc(NC(=O)COc2coc(CN3CCN(c4ccccc4F)CC3)cc2=O)no1,0,92,1,1,-1,·,·,
O=C(CCS(=O)(=O)c1ccc(F)cc1)Nc1ccc(N2CCN(Cc3ccccc3)CC2)cc1,0,89,·,20,24,·,·,
O=C(CCCN1C(=O)/C(=C/c2cccs2)SC1=S)Nc1cccc(C(=O)O)c1,95*,105,1,-13,5,1,101,
Cc1ccc(S(=O)(=O)Nc2cccc(C(=O)N3CCC(C(N)=O)CC3)c2)cc1,61*,101,·,-6,2,3,97,
COc1ccc(CNC(=O)c2ccccc2NC(=O)C2=C(C)OCCS2)cc1,·,103,·,·,·,·,·,
SMILES,GRK2 inh,DSG3 Ab inh,GASC-1 inh,PREPL inh,VLA-4 inh,GRK2 inh confirm,FAM quench CP1,others
Cn1c(=O)[nH]c(=O)c2c1nc(SCC(=O)O)n2CCOc1ccccc1,0,96,14,0,-1,1,96,
COc1cc(S(=O)(=O)n2cnc3ccccc32)ccc1Br,62*,91,11,-1,-1,0,99,
CN(c1ccccc1)S(=O)(=O)c1ccc(C(=O)NNC(=O)c2ccccc2)cc1,0,?,·,9,-2,·,·,
CCC(=O)N1c2ccc(S(=O)(=O)CCC(=O)Nc3ccc(OC)cc3OC)cc2CC1C (stereo not drawn),5,105,-5,15,1,·,·,GRK2 CP2=-29;FAM quench SP=102
CCOc1ccccc1NC(=O)CCS(=O)(=O)c1ccc2c(c1)CCN2C(C)=O,6,106,-10,13,-5,·,·,GRK2 CP2=-8;FAM quench SP=101
CCCC(=O)Nc1ccc2c(c1)nc(CCNC(=O)c1ccccc1)n2C,0,105,-7,11,4,1,97,
COC(=O)c1c2c(nc3ccccc13)CCC2,10,99,-17,4,35,·,·,
Cc1cc(C)n2c(Br)c(CN3CCCC(C)C3)nc2n1 (stereo not drawn),1,·,-1,9,17,·,·,
O=C(c1ccc(Cl)cc1)[C@@H]1[C@@H]2C(=O)N(c3cccc4ccccc34)C(=O)[C@@H]2C2c3ccccc3C=NN21 (stereo partly drawn),3,102,-10,0,20,·,·,
COc1ccc(S(=O)(=O)N2CCCCC2)cc1NC(=O)c1ccc(N2CCCC2=O)cc1,79*,108,8,1,8,1,101,
Cc1occc1C(=O)Nc1cccc(C(=O)NCc2ccccc2)c1,0,92,-4,1,1,-2,100,
Cc1cccc(NC(=O)CCC(=O)N/N=C/c2ccc(O)cc2O)c1,56*,96,-1,7,0,2,105,
OC[C@@H](O)[C@H](O)C(/C=N/Nc1ccccc1)=N\Nc1ccccc1,40,·,1,8,14,0,96,
Cc1ccc(NC(=O)c2sc(N)nc2C)cc1,1,94,2,7,0,·,·,
Cc1nc2ccc(-c3nc4ccc(N)cc4[nH]3)cc2[nH]1,88*,92,3,30,-3,-25,102,
CCc1cc(CNC(=O)CC2C(=O)NCCN2Cc2c(F)cccc2Cl)on1 (stereo not drawn),0,105,-5,5,-6,·,·,
CCN(CC)CCNC(=O)CNC(=O)c1nn(-c2ccc(OC)cc2OC)c(=O)c2ccccc12,0,95,-9,8,3,-4,103,
COc1ccc(OC)c(NC(=O)CSc2nc3c(c(=O)n(C)c(=O)n3C)n2C)c1,74*,83,2,-8,13,-3,93,

# Assay outcomes deposited in PubChem by several laboratories.
